The values below come from a collection of fitness landscapes (doi:10.1126/science.1257360).

Over roughly 140,000 sequences, “enrichment ratio after two sorts for PhoP signalling” has its median near 0; the highest 2% begin near 11. This excerpt belongs to a sample that is enriched for the highest values.

The labels stand for the following.
B1: PhoQ; a variant is named by its letters at X, in order, P23837 (parent)
chain: MKKLLRLFFPLSLRVRFLLATAAVVLVLSLAYGMVALIGYSVSFDKTTFRLLRGESNLFYTLAKWENNKLHVELPENIDKQSPTMTLIYDENGQLLWAQRDVPWLMKMIQPDWLKSNGFHEIEADVNDTSLLLSGDHSIQQQLQEVREDDDDAEMTHSVAVNVYPATSRMPKLTIVVVDTIPVELKSSYMVWSWFIYVLSANLLLVIPLLWVAAWWSLRPIEALAKEVRELEEHNRELLNPATTRELTSLVRNLNRLLKSERERYDKYRTTLTDLTHSLKTPLXXLQXXLRSLRSEKMSVSDAEPVMLEQISRISQQIGYYLHRASMRGGTLLSRELHPVAPLLDNLTSALNKVYQRKGVNISLDISPEISFVGEQNDFVEVMGNVLDNACKYCLEFVEISARQTDEHLYIVVEDDGPGIPLSKREVIFDRGQRVDTLRPGQGVGLAVAREITEQYEGKIVAGESMLGGARMEVIFGRQHSAPKDE

This assay covers variants of B1. The assay can be described thus: enrichment ratio after two sorts for PhoP signalling (ratio (wild type AVST 3.29)); higher = more functional. To be noted: with PhoP (E. coli).
RRYY: the enrichment ratio is no more than 0.25.
On to YGSL, for which the enrichment ratio is no more than 0.25.
With TGLT, the enrichment ratio came to 13.5.
Regarding AGLS, the enrichment ratio came out at 13.8.
In the case of ECEP, the enrichment ratio is 15.1.
For NGLT the value was no more than 0.25; for NGLA, no more than 0.25; for IPEP, no more than 0.25.
For the variant RGLA, the enrichment ratio was no more than 0.25.
As for RYEP, the enrichment ratio is no more than 0.25.
On to TGLA, for which the enrichment ratio was determined as 27.5.
For AGLT, the enrichment ratio came out at 7.3.
Turning to RGLT, the enrichment ratio is no more than 0.25.
Take AGLA: the enrichment ratio stood at 4.99.
Take VHMY: the enrichment ratio is no more than 0.25.
For the variant LARA, the enrichment ratio was no more than 0.25.
On to WQQI, for which the enrichment ratio is no more than 0.25.
FPEF: the enrichment ratio was no more than 0.25.
As to IHDS, the enrichment ratio is no more than 0.25.
For DVNT, the enrichment ratio was no more than 0.25.
The same measure for EHHK: 14.4.
Regarding TGLN, the enrichment ratio was determined as 25.4.
With WIWI, the enrichment ratio is no more than 0.25.
In the case of NGLS, the enrichment ratio was no more than 0.25.
For EHHF the value was no more than 0.25.
For the variant EHHE, the enrichment ratio is no more than 0.25.
In the case of CFLN, the enrichment ratio was no more than 0.25.
For RGLS, the enrichment ratio is no more than 0.25.
For TGLS the value was 14.9.
In the case of KSWI, the enrichment ratio is no more than 0.25.
Consider NGLN, for which the enrichment ratio was no more than 0.25.
The same measure for TGWI: 26.1; for FPGM: no more than 0.25; for LGWH: no more than 0.25.
As for GMYH, the enrichment ratio is no more than 0.25.
Take PFMM: the enrichment ratio is no more than 0.25.
The same measure for RQLT: no more than 0.25.
As to HMPW, the enrichment ratio was no more than 0.25.
GHLA: the enrichment ratio is no more than 0.25.
The same measure for DNNV: no more than 0.25; for TWFG: no more than 0.25; for WQAF: no more than 0.25.
Consider KYAW, for which the enrichment ratio was no more than 0.25.
In the case of SQAW, the enrichment ratio was no more than 0.25.
With SIAW, the enrichment ratio is 16.5.
Turning to STAW, the enrichment ratio came to 13.1.
The same measure for WIAW: no more than 0.25; for YTAW: no more than 0.25; for FGTC: no more than 0.25.
Regarding RLLI, the enrichment ratio was no more than 0.25.
Regarding DHVP, the enrichment ratio was no more than 0.25.
On to LTSI, for which the enrichment ratio is no more than 0.25.
For YTSI, the enrichment ratio is no more than 0.25.
Turning to CTSI, the enrichment ratio was found to be 19.6.
The same measure for KQSI: no more than 0.25.
With TTSI, the enrichment ratio was determined as 17.1.
On to ITSI, for which the enrichment ratio is no more than 0.25.
For PECL the value was no more than 0.25; for DRWN, no more than 0.25.
The same measure for QETT: no more than 0.25; for MHTT: no more than 0.25; for MFTT: no more than 0.25.
For the variant NETT, the enrichment ratio was no more than 0.25.
Take TETT: the enrichment ratio is 25.2.
For METT, the enrichment ratio was 13.
For the variant DEMI, the enrichment ratio was no more than 0.25.
Consider SQNC, for which the enrichment ratio is no more than 0.25.
Regarding EVAF, the enrichment ratio was no more than 0.25.
Turning to GNFR, the enrichment ratio is no more than 0.25.
The same measure for PGNR: no more than 0.25; for RASR: no more than 0.25; for MEIC: 11.
As for SERC, the enrichment ratio was no more than 0.25.
For the variant STAV, the enrichment ratio stood at 5.94.
For SEIS, the enrichment ratio was 8.01.
Turning to SEAV, the enrichment ratio was determined as 13.6.
On to DDIA, for which the enrichment ratio is no more than 0.25.
Regarding SEAE, the enrichment ratio was 5.82.
Turning to SEIA, the enrichment ratio was found to be 13.7.
Take SPIA: the enrichment ratio was no more than 0.25.
In the case of SEIV, the enrichment ratio stood at 18.7.
The same measure for SEWV: 0.784.
For the variant SEIC, the enrichment ratio amounted to 32.9.
As for DHWR, the enrichment ratio was no more than 0.25.
Turning to MSEQ, the enrichment ratio was no more than 0.25.
In the case of LCAF, the enrichment ratio is no more than 0.25.
Consider MMGP, for which the enrichment ratio was no more than 0.25.
The same measure for YYDN: no more than 0.25; for PLDS: no more than 0.25.
Regarding NPKR, the enrichment ratio was no more than 0.25.
As to FGMH, the enrichment ratio is no more than 0.25.
As to DDIY, the enrichment ratio is no more than 0.25.
As for SEMV, the enrichment ratio came to 23.8.
On to SFFV, for which the enrichment ratio is no more than 0.25.
For the variant SEEV, the enrichment ratio was determined as 1.98.
For the variant SEFV, the enrichment ratio came to 11.8.
For the variant SQIG, the enrichment ratio worked out at 9.99.
As for SPIG, the enrichment ratio was no more than 0.25.
As for SEMW, the enrichment ratio is no more than 0.25.
The same measure for KYIY: no more than 0.25; for SEIG: 13.1; for SEPV: no more than 0.25.
Regarding SEIY, the enrichment ratio came to 21.5.
For KQPW, the enrichment ratio is no more than 0.25.
For DFRP the value was no more than 0.25; for WSND, no more than 0.25.
In the case of AMAT, the enrichment ratio stood at 3.36.
Consider YYEG, for which the enrichment ratio is no more than 0.25.
The same measure for ESCY: no more than 0.25; for SRIC: no more than 0.25.
Consider LWNH, for which the enrichment ratio was no more than 0.25.
On to LGQL, for which the enrichment ratio was no more than 0.25.
Take QDGH: the enrichment ratio was no more than 0.25.
Regarding HECK, the enrichment ratio was no more than 0.25.
On to HFCM, for which the enrichment ratio was determined as 1.37.
The same measure for TQCM: 33.7; for DWCM: no more than 0.25.
Regarding SQCM, the enrichment ratio is 19.2.
In the case of KQCM, the enrichment ratio was no more than 0.25.
With IQCM, the enrichment ratio is no more than 0.25.
Consider FQCM, for which the enrichment ratio was 10.7.
HECM: the enrichment ratio worked out at 24.
For SNCM the value was 11.2.
As to NQCM, the enrichment ratio is no more than 0.25.
In the case of EQCM, the enrichment ratio is no more than 0.25.
For SQKE the value was no more than 0.25; for PCCP, no more than 0.25.
PFFR: the enrichment ratio is no more than 0.25.
LMAE: the enrichment ratio is no more than 0.25.
The same measure for MLGA: no more than 0.25; for SMKT: no more than 0.25.
In the case of AWAS, the enrichment ratio is no more than 0.25.
In the case of IGQR, the enrichment ratio is no more than 0.25.
Consider DAQH, for which the enrichment ratio is no more than 0.25.
With QEHG, the enrichment ratio worked out at 11.2.
Regarding STHG, the enrichment ratio is no more than 0.25.
MTHG: the enrichment ratio was no more than 0.25.
For QPHG, the enrichment ratio was no more than 0.25.
Regarding YYHG, the enrichment ratio is no more than 0.25.
For the variant MEHG, the enrichment ratio worked out at 11.9.
For HDSR the value was no more than 0.25; for DTEC, no more than 0.25; for LQRA, no more than 0.25.
For AIQG the value was no more than 0.25.
Consider YGYF, for which the enrichment ratio is no more than 0.25.
GGAK: the enrichment ratio was no more than 0.25.
For NGRQ the value was no more than 0.25; for HEMN, no more than 0.25.
On to NQCL, for which the enrichment ratio is no more than 0.25.
In the case of SNMN, the enrichment ratio was determined as 22.4.
The same measure for IQCL: no more than 0.25; for SNPN: no more than 0.25.
In the case of SNQN, the enrichment ratio was no more than 0.25.
